GLP-1R inv ag: qHTS of GLP-1 Receptor Inverse Agonists (Inhibition Mode); HEK293 GLP-1R CRE-luciferase, luminescence, 24 h; GLP-1R form is constitutively active; Potency, µM (titrated, usually from 38.3 µM), hits mostly inhibitors; 1.6% of 410,000 active; AID 624417, 2012; further: nearly all actives have a fitted effect of over 55% in size
Target sequence (P43220 whole entry, looked up): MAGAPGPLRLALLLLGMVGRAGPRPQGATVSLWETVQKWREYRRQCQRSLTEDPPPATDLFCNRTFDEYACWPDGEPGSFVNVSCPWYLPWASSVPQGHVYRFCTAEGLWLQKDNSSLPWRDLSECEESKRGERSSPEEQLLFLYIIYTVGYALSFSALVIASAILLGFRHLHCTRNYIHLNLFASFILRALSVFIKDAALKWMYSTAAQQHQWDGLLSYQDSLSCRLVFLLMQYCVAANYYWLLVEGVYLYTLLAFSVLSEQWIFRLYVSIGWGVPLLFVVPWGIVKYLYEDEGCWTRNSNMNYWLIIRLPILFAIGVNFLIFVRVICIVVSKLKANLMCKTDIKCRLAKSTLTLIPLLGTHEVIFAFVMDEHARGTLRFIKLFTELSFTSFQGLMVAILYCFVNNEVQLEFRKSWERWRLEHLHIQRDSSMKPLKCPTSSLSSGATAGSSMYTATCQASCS
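Assay principle: reduced luminescence from a cAMP-responsive reporter in HEK293 cells co-expressing a constitutively active GLP-1R. Conditions: 24 hr compound incubation, 37 deg C, 5% CO2.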
GLP-1R agonist: qHTS of GLP-1 Receptor Agonists; Potency, µM (series often up to 45.6 µM), actives largely listed as activators; HEK293 GLP-1R CRE-luciferase, luminescence, 4-6 h; cells express a hypersensitive GLP-1R form; Glucagon-like peptide 1 receptor (Homo sapiens), P43220; 0.007% of 380,000 active
D3 ag: qHTS of D3 Dopamine Receptor Agonist: qHTS; D3R DiscoveRx beta-arrestin cells, luminescence, 90 min; max activation, %; 0.58% of 410,000 active; AID 652048, 2013; in the data active means max activation above about 30%
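Agonist mode: compounds and dopamine controls were applied to plated cells for 90 min at 37 degrees C after an overnight attachment at 1500 cells/well. Luminescent read-out followed 30 - 60 minutes at room temperature with DiscoveRx detection reagent.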
D3 antag: qHTS of D3 Dopamine Receptor Antagonist: qHTS | 2.5% of 360,000 active | max response, negative = inhibition, % | AID 652054, 2013 | D(3) dopamine receptor (Homo sapiens), P35462 | D3R cells, DiscoveRx beta-arrestin luminescence, antagonist mode; hits give low values; in the data active means max response below about -50%; inconclusive means no clear call, values can overlap the other calls
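Cells expressing the human receptor were seeded at 1500 cells/well, incubated overnight at 37 degrees C in 5% CO2, then exposed to library compounds with dopamine controls for 90 minutes at 37 degrees C before luminescent detection.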
A number is an active result; 0 = inactive; ? = inconclusive; - = no result shown. Sampled rows, rich in hits. Any-hit rate of the full collection: about 4.3%. Unless noted, the call rests on the fitted dose curve; in most records, active means well fitted curve in the direction sought with a large enough effect; inconclusive means small, poorly fitted or top-dose-only effect, or another doubt; inactive means no such curve, though single readings can be large; an effect the other way counts as inactive or inconclusive.

SMILES	GLP-1R inv ag	GLP-1R agonist	D3 ag	D3 antag
CCC(=O)Nc1nc(CC(=O)Nc2ccccc2OC)cs1	0	0	0	0
O=S(=O)(CC(c1ccccc1)N1CCCCC1)c1ccc(Cl)cc1 (configuration not stated)	0	0	0	0
Cc1sc2ccccc2c1CNC[C@H]1O[C@@H](n2ccc(N)nc2=O)[C@H](O)[C@@H]1O	0	0	0	0
COc1ccc(C(CNC(=O)Cc2ccc(Cl)cc2)N2CCOCC2)cc1 (configuration not stated)	0	-	0	-
O=C(/C=C/c1cccc(Cl)c1Cl)OCC(=O)N1CCOCC1	0	0	0	-59
Cc1cccc(OCc2nc(C#N)c(NCc3ccc4c(c3)OCO4)o2)c1	11µM	0	0	0
CN1CCN(S(=O)(=O)c2ccc(N3CCN(S(=O)(=O)/C=C/c4ccccc4)CC3)nc2)CC1	7.94µM	0	0	0
S=C(NCCCN1CCOCC1)N1CCN(c2nc(-c3ccc(Cl)cc3)cs2)CC1	3.5µM	0	0	0
CC(CNC(=O)c1cc(-c2ccccc2)n[nH]1)c1ccccc1 (configuration not stated)	?	-	0	-
COc1cc([C@@H]2c3cc4c(cc3C(O[C@@H]3O[C@@H]5CO[C@@H](C)O[C@H]5[C@H](O)[C@H]3O)C3COC(=O)[C@@H]32)OCO4)cc(OC)c1OP(=O)(O)O (some centres not stated)	-	-	0	-
COc1cccc(C(=O)Nc2ccccc2-c2nnc(-c3cccc(OC)c3)o2)c1	0	0	0	-
O=C(O)c1ccc(Cn2ccc3ccccc32)o1	0	0	0	0
COc1nccnc1NS(=O)(=O)c1ccc(NC(=S)NC(=O)c2ccccc2F)cc1	0	0	0	0
OC(COc1ccc2c(c1)CCC2)CN1CCN(c2ccccc2F)CC1 (configuration not stated)	?	0	32	?
Cc1cccc(C(=O)NCC(=O)OCc2cc(=O)n3nc(CC(C)C)sc3n2)c1	0	-	0	-
CN1C[C@@H]2C(c3ccccc3)C3(c4ccc(C#N)cc4)CC2(C3)[C@H]1c1ccccc1 (some centres not stated)	0	0	0	0
O=C1NC(=S)SC1=Cc1ccccc1Cl	?	0	37.7	0
CC(=O)Nc1c(C)nn(-c2ccccc2)c1N1CCC(C(=O)Nc2ccccc2C(F)(F)F)CC1	0	-	0	-
COCCN(C(=O)COC(=O)/C=C/c1ccc(OC)c(OC)c1)c1c(N)n(Cc2ccccc2)c(=O)[nH]c1=O	0	0	0	-69
COc1cccc(NC(=S)N(CCN(C)C)Cc2cccs2)c1	?	0	0	0
CS(=O)(=O)c1ccccc1C(=O)N1CCN(S(=O)(=O)c2ccc(C3CCCCC3)cc2)CC1	10µM	0	0	0
Cc1ccc(N2C(=O)CC(N(CCc3ccccc3)C(=S)Nc3ccc(N(C)C)cc3)C2=O)cc1 (configuration not stated)	3.98µM	0	0	0
CCN(CC)CCN1c2ccccc2Sc2ccccc21	?	0	0	?
COc1ccc(C(CC(=O)Nc2cc(Cl)c(OC)cc2OC)N2Cc3ccccc3C2=O)cc1 (configuration not stated)	0	-	46.6	-
NC(N)=Nc1nc(CCN2C(=O)c3ccccc3C2=O)cs1	0	0	47.9	0
SMILES	GLP-1R inv ag	GLP-1R agonist	D3 ag	D3 antag
O=C(CCCN1CCC(C(O)c2ccc(F)cc2)CC1)c1ccc(F)cc1 (configuration not stated)	0	0	0	-80
O=S(=O)(c1ccccc1)c1nc(-c2ccco2)oc1NCCN1CCOCC1	0	0	0	0
Cc1c(C(=O)O)oc2ccc(S(=O)(=O)N3CCCC3)cc12	0	0	0	0
CCCn1c2ccccc2c2cnn(CC(=O)NCCCN3CCCCC3)c(=O)c21	?	0	0	0
COc1ccc(C2C=C(c3ccccc3)Nc3nnnn32)cc1 (configuration not stated)	0	0	0	0
COc1ccc(CN2CCCC(C(=O)N3CCCCC3)C2)cc1OC (configuration not stated)	0	0	0	0
O=c1[nH]c(C2CCN(S(=O)(=O)c3cccc(C(F)(F)F)c3)CC2)nc2c1nnn2Cc1cccc(F)c1	7.9µM	0	0	0
O=C(NC1CCN(Cc2ccccc2)CC1)c1ccc(CS(=O)c2ccccc2Cl)o1 (configuration not stated)	0	0	0	-117.0
COc1ccccc1N1CCN(CC(C)N(C(=O)C2CCCCC2)c2ccccn2)CC1 (configuration not stated)	10µM	0	0	-70
COc1ccc(OCC(=O)NCCS(=O)(=O)N2CCN(c3cccc(Cl)c3)CC2)cc1	0	-	0	-
CC(NC(=O)c1c2c(nc3ccccc13)C(=O)N(C1CCCCC1)C2)c1ccccc1 (configuration not stated)	?	-	0	-
Cc1ncc(C(O)c2ccc(N(C)C)cc2)n1Cc1ccccc1 (configuration not stated)	0	0	0	0
CCc1ccc(NC(=O)c2ccc(F)c(S(=O)(=O)NC3CCCCCC3)c2)cc1	?	-	0	-
CNC(=O)/C(C#N)=C/c1cn(CC(=O)NCc2ccco2)c2ccccc12	0	0	0	0
Nc1c(Br)cc(Br)c2c1C(=O)c1c(cccc1S(=O)(=O)O)C2=O	0	0	0	-55
O=c1c2cc([N+](=O)[O-])ccc2sn1-c1ccccc1	0	0	0	-94
NC(=O)Nc1ccc(Oc2ncc(C(F)(F)F)cc2Cl)cc1	0	0	0	0
Cn1c2ccccc2c(=O)c2cc(C#CC3(O)CCCCC3)ccc21	1µM	0	0	0
O=[N+]([O-])c1cc(CN2CCN(c3ccccc3)CC2)c(O)c2ncccc12	0	0	0	-109
CC(=O)SC[C@@H](C)C(=O)N1CCC[C@H]1C(=O)N[C@@H](Cc1ccccc1)C(=O)O	-	0	0	-
Cc1ccc(CSCCNC(=O)CCSc2ccccc2)cc1	10µM	0	0	0
CCCN1CCN(CCCNC(=O)CN2C(=O)C(CC)Oc3ccccc32)CC1 (configuration not stated)	0	0	0	0
C[C@H](CO)N1C[C@H](C)[C@@H](CN(C)C(=O)Nc2ccccc2)Oc2ccc(NS(=O)(=O)c3ccc(F)cc3)cc2C1=O	0	0	37	0
Cc1ccc(C(=O)c2cc3ccccc3o2)cc1[N+](=O)[O-]	0	0	0	?
COc1cc(CN2CCN(c3cccc(Cl)c3)CC2)cc(OC)c1OC	5µM	0	0	-71
COc1cccc2cc(C(=O)OC(C)C(=O)c3ccc(C)cc3)c(=O)oc12 (configuration not stated)	0	0	0	0
CCC1=NN(C(=O)C(=O)Nc2ccc(OC)cc2)C(O)(C(F)(F)F)C1 (configuration not stated)	0	0	0	-159.5
Cc1noc(C)c1C(=O)OCC(=O)c1c[nH]c2ccccc12	0	0	0	0
COc1cccc(/C=C/c2ccc3cccc(O)c3n2)c1	?	0	0	-56
